# Among all 310,000 compounds or so, about 2,200 (0.71%) showed an effect of 50% or more. Effects have a minus sign here. This is one part of a sample in which strong results are shown more often than they occur.
# Target: human ether-à-go-go-related gene (hERG) potassium channel (human, UniProt Q12809)
# Test: primary screen, population patch clamp on CHO cells stably expressing hERG; higher = less effect of the substance
# human ether-à-go-go-related gene (hERG) potassium channel, sequence (Q12809 whole entry, looked up): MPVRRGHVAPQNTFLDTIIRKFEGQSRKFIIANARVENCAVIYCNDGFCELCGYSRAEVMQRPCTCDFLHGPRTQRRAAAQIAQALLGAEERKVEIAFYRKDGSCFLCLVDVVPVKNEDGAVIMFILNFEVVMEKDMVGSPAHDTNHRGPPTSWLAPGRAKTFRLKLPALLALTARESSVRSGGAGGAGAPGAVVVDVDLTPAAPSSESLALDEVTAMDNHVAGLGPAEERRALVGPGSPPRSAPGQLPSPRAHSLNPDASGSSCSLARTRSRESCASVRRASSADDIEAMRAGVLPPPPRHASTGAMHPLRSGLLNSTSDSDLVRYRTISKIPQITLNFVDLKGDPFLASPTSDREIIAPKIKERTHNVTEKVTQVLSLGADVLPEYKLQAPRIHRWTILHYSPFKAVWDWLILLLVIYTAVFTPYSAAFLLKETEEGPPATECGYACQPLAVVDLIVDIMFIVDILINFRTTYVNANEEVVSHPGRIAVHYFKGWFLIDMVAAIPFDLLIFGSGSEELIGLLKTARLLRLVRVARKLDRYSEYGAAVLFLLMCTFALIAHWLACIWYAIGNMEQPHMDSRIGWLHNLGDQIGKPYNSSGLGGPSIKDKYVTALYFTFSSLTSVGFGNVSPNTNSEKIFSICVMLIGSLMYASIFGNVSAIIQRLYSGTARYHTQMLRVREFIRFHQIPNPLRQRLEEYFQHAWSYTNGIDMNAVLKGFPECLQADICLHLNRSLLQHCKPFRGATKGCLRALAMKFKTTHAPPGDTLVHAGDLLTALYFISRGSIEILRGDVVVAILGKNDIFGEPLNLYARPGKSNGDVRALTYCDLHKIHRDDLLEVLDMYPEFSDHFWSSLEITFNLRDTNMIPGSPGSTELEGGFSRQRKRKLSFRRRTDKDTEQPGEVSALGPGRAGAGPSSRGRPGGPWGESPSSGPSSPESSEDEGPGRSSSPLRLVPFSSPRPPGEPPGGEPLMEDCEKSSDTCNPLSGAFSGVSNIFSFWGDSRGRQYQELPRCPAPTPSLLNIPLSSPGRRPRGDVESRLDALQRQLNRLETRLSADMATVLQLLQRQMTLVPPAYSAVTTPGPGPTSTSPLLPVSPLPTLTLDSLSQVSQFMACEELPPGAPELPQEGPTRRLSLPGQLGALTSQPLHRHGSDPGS
row,SMILES,"hERG current change (%, negative = inhibition) at 1uM [%]"
1,CC/C(=C\c1oc2cc3ccccc3cc2[n+]1CC)Nc1ccccc1.[I-],-83.7
2,CCc1nc2scc(-c3ccccc3)c2c(=O)n1N,2.81
3,Cc1ccc(C(=O)Oc2cc(C)n(C)c(=O)c2)cc1,5.86
4,CCC(=O)Nc1ccc(N2CCN(C(=O)c3cccs3)CC2)cc1,3.02
5,COc1ccc(CNC(=O)C2(CC3CC(c4ccccc4)=NO3)CCN(C(=O)c3cccc(O)c3)CC2)cc1 (stereo not shown),8.84
6,CCOC(=O)c1c(C)[nH]c(C(=O)O)c1C,11.5
7,CCCCn1c(N)c(N(CCC(C)C)C(=O)C2=COCCO2)c(=O)[nH]c1=O,5.25
8,N=c1c(C(=O)NC2CCCCC2)cc2c(=O)n3ccccc3nc2n1CCc1ccccc1,-88.1
9,O=C(CNC(=S)N(CCCN1CCOCC1)Cc1cccs1)NCc1ccc(Cl)cc1,-61.3
10,COc1ccc(CN(C(=O)CN2C(=O)c3ccccc3S2(=O)=O)C(C(=O)NCC2CCCO2)c2ccncc2)cc1 (stereo not shown),0.0687
11,COc1ccc(S(=O)(=O)NCc2c(-c3ccccc3)noc2C)c(OC)c1,3.4
12,COCCOC(=O)c1c(NC(=O)CNc2ccc(C)c(F)c2)sc(C(N)=O)c1C,11
13,CCC(=O)N1CCN(c2ccccc2NC(=O)c2ccc(-c3cccc([N+](=O)[O-])c3)o2)CC1,-3.2
14,COCCn1nnnc1C(c1ccc(OC)cc1OC)N1CCN(c2ccccc2F)CC1.Cl (stereo not shown),-2.19
15,CC(=O)c1ccc(N2CCN(C(=O)COc3ccccc3F)CC2)c(F)c1,-11.1
16,COc1cn(-c2ccccc2)nc1C(=O)OCC(=O)Nc1ccc(C)c(C)c1,12.1
17,OCC1(CCc2ccccc2)CCCN(C/C=C/c2ccccc2)C1 (stereo not shown),-53.6
18,CC(=O)c1cccc(OCC(O)CN2CC=C(c3ccccc3)CC2)c1.O=C(O)C(=O)O (stereo not shown),-50
19,CCCn1c(=N)c(C(=O)NCC2CCCO2)cc2c(=O)n3cccc(C)c3nc21 (stereo not shown),-78.3
20,COc1ccc(N(C(=O)Cc2cccs2)C(C(=O)NC2CCCCC2)c2cccn2C)cc1 (stereo not shown),9.18
21,CN1CCN(C(=O)/C(=C/c2ccc(F)cc2)c2ccsc2)CC1.Cl,-52.8
22,Cc1cc(N2CCOCC2)n2cc(-c3ccc(F)cc3)nc2n1,-34.9
23,c1ccc(CN2CCC(Nc3nc(-c4ccccc4)nc4ccccc34)CC2)cc1,4.83
24,CC(=O)N1CCC2(CC1)CC(=O)c1cc(Cl)ccc1O2,-7.88
25,O=C(c1ccco1)N1CCN(C(=O)c2ccc(-c3ccc(Cl)cc3)o2)CC1,-67.5
26,O=C(Nc1cccc(Cl)c1N1CCOCC1)c1ccc(Br)o1,4.08

row,SMILES,"hERG current change (%, negative = inhibition) at 1uM [%]"
1,COc1ccccc1C(=O)N/C(=C/c1ccc(Br)cc1)C(=O)NCCO,1.21
2,N#Cc1c(NC(=O)CCCN2C(=O)c3ccccc3C2=O)oc(-c2ccccc2)c1-c1ccccc1,-0.65
3,Cc1ccc2nc(C)cc(N/N=C/c3ccc(F)cc3)c2c1,0.285
4,O=C(Cn1cnc(S(=O)(=O)N2CCCCC2)c1)Nc1ccc(OC(F)(F)F)cc1,11.7
5,CN(C)C(=O)c1cc(C(=O)c2ccc(F)cc2C(F)(F)F)c[nH]1,14.3
6,CCCC(=O)N1CCCC(C(=O)c2cccc(OC(C)C)c2)C1 (stereo not shown),9.81
7,COCCNC(=S)N(Cc1cccs1)Cc1cc2cccc(C)c2[nH]c1=O,15.9
8,Cn1c(=O)c2c(nc(N3CCCC3)n2C)n(C)c1=O,12.6
9,O=C(c1ccc2c(=O)n(CC3CCCO3)c(=S)[nH]c2c1)N1CCN(c2ccccc2)CC1 (stereo not shown),3.81
10,Cc1ccccc1[C@]1(C)ON(c2ccccc2C(F)(F)F)C1=O,14.2
11,C[C@@H](C(=O)NC1CCN(Cc2ccccc2)CC1)N1C(=O)N2CCc3c([nH]c4ccccc34)[C@@]2(C)C1=O,-62.1
12,CC(=O)c1ccc(C(=O)N2CCCC(N3CCN(c4ccc(F)cc4)CC3)C2)s1 (stereo not shown),-51.3
13,Cc1cc(C(=O)NC2CCCc3c2cnn3-c2ccc(C)c(C)c2)no1 (stereo not shown),1.86
14,Cn1c(CCN2CCOCC2)nc2cc(NS(=O)(=O)c3ccccc3)ccc21,6.09
15,COc1ccc(CC(=O)N2CCN(S(=O)(=O)c3cc(Cl)ccc3Cl)CC2)cc1,14
16,CSc1sc(C(=O)Nc2ccc(F)cc2F)c2c1C=CCC2,11.8
17,O=C(Nc1c(F)c(F)c(F)c(F)c1F)C1CCCCC1,5.93
18,COc1ccc(OCC(=O)Nc2ccc3c(c2)nc(CCN2CCC(C)CC2)n3C)cc1,-46.3
19,Cc1ccc(Cl)cc1N1CCN(C(=O)Cc2c(C(=O)O)[nH]c3ccc(Cl)cc23)CC1,22.4
20,Cc1c(C(=O)N2CCN(c3ccc(F)cc3)CC2)sc2nc(-c3ccccc3)cn12,-2.42
21,O=C(c1ccc2c(c1)OCO2)C1CCCN(Cc2cn[nH]c2-c2cccc(F)c2)C1 (stereo not shown),-42.7
22,CCOC(=O)C1(CCOc2ccccc2)CCN(C(=O)CCSC)CC1,-11.3
23,Cc1ccc(/C=C2/SC(=Nc3ccc(F)cc3)NC2=O)s1,13
24,Cc1ccc(S(=O)(=O)N(CC(=O)O)Cc2ccccc2F)cc1,6.83
25,Cc1ccccc1NC(=O)CCCN1C(=O)C2CC=CCC2C1=O (stereo not shown),14.5
26,O=C(CCN1CCOCC1)Nc1ccc(Br)cc1C(=O)c1ccccc1,-0.737

# Reference: PMC4336329 (PLoS ONE, 2015)
